Experimental data from PubChem BioAssay.
For some assays here: Entries with a potency or affinity are not part of this list. Active and inactive are the calls of the source. Unless noted, how the calls were made is not given here.

Experiments:
[1] = antimalarial activity against Dd2 strain (AID 2302;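 active means growth inhibition above 50% at the single 2 µM test dose, taken to imply half-maximal potency below 2 µM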;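 further: 0% = DMSO untreated growth and 100% = chloroquine plus artemisinin killed control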); details: P. falciparum Dd2 in RBCs, LDH growth readout, 72 h; at 2 µM; active compounds read high
[2] = HepG2 cytotoxicity, primary screen, cytotoxicity control for P. falciparum antimalarial project, cell-based, ATP luminescence (AID 2303;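 active means inhibition above 50%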;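 further: 0% = DMSO wells and 100% = digitonin-killed cells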); details: HepG2 viability, 24-48 h, at 10 µM, active compounds read high
[3] = molecular target: L-lactate dehydrogenase (Plasmodium falciparum (isolate CDC / Honduras)) (UniProt Q27743); assay: PfLDH activity inhibition – cell lysate, 3D7 strain, counter-screen for P. falciparum growth inhibition project (AID 2304);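 further: 0% = vehicle and 100% = reference inhibitor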; details: P. falciparum 3D7 crude extract, LDH APAD/NBT absorbance; at 2 µM; active compounds read high
[4] = inhibition of 3D7 malaria parasite growth – strain 3D7 (AID 2306);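 further: 0% = DMSO wells and 100% = chloroquine plus artemisinin control wells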; details: P. falciparum 3D7 erythrocytic growth, LDH absorbance, 72 h; at 2 µM; active compounds read high
[5] = molecular target: Calcium-dependent protein kinase 1 (Plasmodium falciparum (isolate 3D7)) (UniProt P62344); assay: PfCDPK1 kinase inhibitors, biochemical, TCAMS library (AID 1159585; cut-off not given, nearly all actives have IC50 up to about 0.98 µM;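 further: inhibitors leave more ATP so luminescence rises with inhibition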); details: recombinant PfCDPK1, Kinase-Glo ATP depletion luminescence
[6] = molecular target: Plasmodium falciparum protein kinase 6 (PK6, PF3D7_1337100) (UniProt Q8IDW1); assay: PfPK6 kinase inhibitors, biochemical, TCAMS library (AID 1159586); details: recombinant PfPK6, Kinase-Glo ATP depletion luminescence
[7] = molecular target: Protein kinase 7 (PK7), Plasmodium falciparum 3D7 (PF3D7_0213400) (UniProt Q7YTF7); assay: inhibition of Plasmodium PK7 catalytic activity – biochemical, TCAMS antimalarial set, Kinase-Glo luminescence (AID 1159587); details: recombinant PfPK7, Kinase-Glo ATP depletion luminescence
[8] = molecular target: Calcium-dependent protein kinase 4 (Plasmodium falciparum (isolate 3D7)) (UniProt Q8IBS5); assay: PfCDPK4 kinase inhibitors, biochemical, TCAMS library (AID 1159588; cut-off not given, nearly all actives have IC50 up to about 0.91 µM); details: recombinant PfCDPK4, Kinase-Glo ATP depletion luminescence
Calcium-dependent protein kinase 4 (Plasmodium falciparum (isolate 3D7)), sequence (Q8IBS5 whole entry, looked up): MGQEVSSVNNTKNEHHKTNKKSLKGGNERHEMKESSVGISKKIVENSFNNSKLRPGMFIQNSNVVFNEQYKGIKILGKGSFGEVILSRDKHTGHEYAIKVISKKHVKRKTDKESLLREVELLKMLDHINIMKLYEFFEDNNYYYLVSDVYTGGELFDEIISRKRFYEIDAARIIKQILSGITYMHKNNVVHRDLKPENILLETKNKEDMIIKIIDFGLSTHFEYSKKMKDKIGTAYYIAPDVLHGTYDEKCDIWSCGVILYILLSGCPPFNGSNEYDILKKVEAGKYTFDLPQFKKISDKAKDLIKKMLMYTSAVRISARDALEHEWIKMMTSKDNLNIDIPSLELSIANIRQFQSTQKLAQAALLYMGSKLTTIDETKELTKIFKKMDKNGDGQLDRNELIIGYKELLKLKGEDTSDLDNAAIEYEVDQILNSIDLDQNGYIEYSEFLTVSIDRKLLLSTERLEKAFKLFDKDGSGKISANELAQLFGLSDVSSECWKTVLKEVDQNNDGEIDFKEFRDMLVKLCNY

Protein kinase 7 (PK7), Plasmodium falciparum 3D7 (PF3D7_0213400), sequence (Q7YTF7 1-343): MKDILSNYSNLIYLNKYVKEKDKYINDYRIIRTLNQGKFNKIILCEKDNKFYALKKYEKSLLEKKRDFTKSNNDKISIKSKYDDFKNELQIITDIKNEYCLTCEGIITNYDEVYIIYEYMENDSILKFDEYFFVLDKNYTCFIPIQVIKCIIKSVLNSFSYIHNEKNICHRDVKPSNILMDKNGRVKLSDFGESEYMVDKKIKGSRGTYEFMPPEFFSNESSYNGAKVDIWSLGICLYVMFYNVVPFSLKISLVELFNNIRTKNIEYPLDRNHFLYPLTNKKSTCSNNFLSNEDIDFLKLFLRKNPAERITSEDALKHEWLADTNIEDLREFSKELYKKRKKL
L-lactate dehydrogenase (Plasmodium falciparum (isolate CDC / Honduras)), sequence (Q27743 whole entry, looked up): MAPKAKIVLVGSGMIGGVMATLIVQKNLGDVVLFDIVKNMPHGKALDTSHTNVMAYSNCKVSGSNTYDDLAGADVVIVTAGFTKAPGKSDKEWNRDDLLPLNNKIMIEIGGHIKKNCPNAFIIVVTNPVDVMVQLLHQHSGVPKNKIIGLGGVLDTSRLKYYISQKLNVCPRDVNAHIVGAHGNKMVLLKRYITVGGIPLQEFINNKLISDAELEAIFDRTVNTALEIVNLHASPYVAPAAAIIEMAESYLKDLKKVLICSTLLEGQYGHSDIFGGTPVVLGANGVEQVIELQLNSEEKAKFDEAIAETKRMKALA
Plasmodium falciparum protein kinase 6 (PK6, PF3D7_1337100), sequence (Q8IDW1 1-305): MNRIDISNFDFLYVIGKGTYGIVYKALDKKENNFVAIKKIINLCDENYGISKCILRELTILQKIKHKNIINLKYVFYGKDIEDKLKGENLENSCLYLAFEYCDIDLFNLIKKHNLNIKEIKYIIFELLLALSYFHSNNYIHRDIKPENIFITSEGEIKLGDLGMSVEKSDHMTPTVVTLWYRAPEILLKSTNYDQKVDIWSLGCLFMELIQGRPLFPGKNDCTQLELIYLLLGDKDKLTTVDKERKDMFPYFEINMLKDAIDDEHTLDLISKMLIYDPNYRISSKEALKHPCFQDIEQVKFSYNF
Calcium-dependent protein kinase 1 (Plasmodium falciparum (isolate 3D7)), sequence (P62344 whole entry, looked up): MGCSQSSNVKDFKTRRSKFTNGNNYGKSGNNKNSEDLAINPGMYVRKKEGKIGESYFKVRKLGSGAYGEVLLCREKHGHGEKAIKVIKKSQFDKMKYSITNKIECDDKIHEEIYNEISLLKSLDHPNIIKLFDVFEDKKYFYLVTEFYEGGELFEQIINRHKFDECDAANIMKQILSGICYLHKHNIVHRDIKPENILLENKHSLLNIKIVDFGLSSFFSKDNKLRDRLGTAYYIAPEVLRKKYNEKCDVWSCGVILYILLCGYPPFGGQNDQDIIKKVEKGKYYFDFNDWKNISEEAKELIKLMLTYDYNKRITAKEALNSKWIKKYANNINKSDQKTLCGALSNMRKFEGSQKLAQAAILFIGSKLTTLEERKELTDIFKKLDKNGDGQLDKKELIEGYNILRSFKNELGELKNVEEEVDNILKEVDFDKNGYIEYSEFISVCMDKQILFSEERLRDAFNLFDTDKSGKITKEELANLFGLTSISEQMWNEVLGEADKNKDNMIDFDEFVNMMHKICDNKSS

Structure (SMILES)	growth inhibition [1]	inhibition [2]	inhibition [3]	growth inhibition [4]	outcome [5]	outcome [6]	outcome [7]	outcome [8]
O=S(=O)(Nc1ccc(CCN2CCC(N3CCCCC3)CC2)cc1)c1ccccc1C(F)(F)F	8% (inactive)	9% (inactive)	-3% (inactive)	95% (active)	inactive	inactive	inactive	inactive
Cn1nc(-c2cccc(CNCCc3cccs3)c2)c2cnc(NC3CCCC3)nc21	-1% (inactive)	8% (inactive)	-1% (inactive)	97% (active)	inactive	inactive	inactive	inactive
O=C1CSc2ccc(CNC3CCN(CCc4c(F)cnc5ccc(F)cc45)CC3)nc2N1	16% (inactive)	13% (inactive)	1% (inactive)	97% (active)	inactive	inactive	inactive	inactive
Cc1ccc(Nc2nc(NN=Cc3ccc(-c4ccc([N+](=O)[O-])cc4)o3)nc(N3CCOCC3)n2)cc1Cl	47% (inactive)	12% (inactive)	-1% (inactive)	95% (active)	inactive	inactive	inactive	inactive
COc1cc(NC(=O)N2CCc3ccc(OCCN(C(C)C)C(C)C)cc32)cc(C(F)(F)F)c1	97% (active)	6% (inactive)	3% (inactive)	102% (active)	inactive	inactive	inactive	inactive
O=C(NCCCCN1CCN(CC=Cc2ccccc2)CC1)c1ccc(NC(=O)c2cc(Cl)cc(Cl)c2)cc1	63% (active)	26% (inactive)	4% (inactive)	100% (active)	inactive	inactive	inactive	inactive
CCOC(=O)C1=C(C)N=c2sc(=Cc3cc(Cl)ccc3O)c(=O)n2C1c1ccc(OC)cc1 (stereo not given)	65% (active)	-6% (inactive)	-3% (inactive)	99% (active)	inactive	inactive	inactive	inactive
O=C(/C=C/c1ccc(Cl)c(Cl)c1)NCCCCCN1CCCC(CNC(=O)Nc2ccc(Oc3ccccc3)cc2)C1 (stereo not given)	6% (inactive)	26% (inactive)	-2% (inactive)	99% (active)	inactive	inactive	inactive	inactive
Cc1ccc2c(c1)C1(CC(=O)N(CCc3scnc3C)C1=O)C(=O)N2Cc1ccccc1 (stereo not given)	73% (active)	-5% (inactive)	2% (inactive)	83% (active)	inactive	inactive	inactive	inactive
N#Cc1c(-c2ccccc2)cn2c1[nH]c(=O)c1ccccc12	95% (active)	-1% (inactive)	1% (inactive)	92% (active)	inactive	inactive	inactive	inactive
CN(C)c1ccc(CN2CCC(CNC(=O)c3cc(-c4ccccc4Cl)cs3)C2)cc1 (stereo not given)	5% (inactive)	29% (inactive)	-3% (inactive)	91% (active)	inactive	inactive	inactive	inactive
COc1cc2nc(N3CCC(CNCc4ccc(-c5ccc(C(F)(F)F)cc5)cc4)CC3)nc(N)c2cc1OC	100% (active)	99% (active)	-4% (inactive)	99% (active)	inactive	inactive	inactive	inactive
CC(C)N1CCN(C(CN2CCN(CCCOc3ccc4ccccc4c3)CC2)c2ccc(F)cc2)CC1 (stereo not given)	91% (active)	59% (active)	5% (inactive)	101% (active)	inactive	inactive	inactive	inactive
COC(=O)c1ccc(-c2ccc(-c3cccnc3)cc2C)cc1	98% (active)	81% (active)	3% (inactive)	100% (active)	inactive	inactive	inactive	inactive
FC(F)(F)c1ccc(-c2cncc(-c3ccc(C(F)(F)F)cc3)n2)cc1	97% (active)	9% (inactive)	-7% (inactive)	98% (active)	inactive	inactive	inactive	inactive
NC1CCCN(Cc2ccc(-c3cccc(-c4nc5ccccc5[nH]4)c3)cc2)C1 (stereo not given)	26% (inactive)	26% (inactive)	2% (inactive)	95% (active)	inactive	inactive	inactive	inactive
CC(C)c1nc(N2CCN(C(=S)NCc3ccccc3)CC2)c(C#N)c2c1COC(C)(C)C2	100% (active)	-7% (inactive)	6% (inactive)	99% (active)	inactive	inactive	inactive	inactive
CCN(CC)CCNc1ccnc2[nH]c3ccc([N+](=O)[O-])cc3c12	76% (active)	6% (inactive)	-4% (inactive)	100% (active)	inactive	inactive	inactive	inactive
Clc1ccc(CNc2ccnc(NCc3cccnc3N3CCCC3)n2)c(Cl)c1	53% (active)	37% (inactive)	-5% (inactive)	85% (active)	inactive	inactive	inactive	inactive
O=C(NCCCCCN1CCC(c2c[nH]c3ccccc23)CC1)Nc1ccc(Cl)cc1Cl	15% (inactive)	71% (active)	-2% (inactive)	99% (active)	inactive	inactive	inactive	inactive

Structure (SMILES)	growth inhibition [1]	inhibition [2]	inhibition [3]	growth inhibition [4]	outcome [5]	outcome [6]	outcome [7]	outcome [8]
Cc1cc(N(C)C)nc(Nc2ccc(NS(=O)(=O)c3ccccc3)cc2)n1	11% (inactive)	-3% (inactive)	-1% (inactive)	92% (active)	inactive	inactive	inactive	inactive
CC(C)(C(=O)Nc1ccc(C2CCC(NCC3CC3)CC2)c(Cl)c1)c1ccc(C(F)(F)F)cc1 (stereo not given)	18% (inactive)	64% (active)	-1% (inactive)	97% (active)	inactive	inactive	inactive	inactive
CCCCOc1ccc(C(=O)C(CCC(CNC(C)(C)C)C(=O)c2ccc(OCCCC)cc2)CNC(C)(C)C)cc1 (stereo not given)	92% (active)	100% (active)	1% (inactive)	94% (active)	inactive	inactive	inactive	inactive
O=S(=O)(NC1CCN(c2ccnc3cc(Cl)ccc23)C1)c1ccc(F)cc1 (stereo not given)	88% (active)	3% (inactive)	3% (inactive)	98% (active)	inactive	inactive	inactive	inactive
COc1ccc(Nc2nc(N3CCCC3)c3ccccc3n2)cc1	98% (active)	40% (inactive)	2% (inactive)	102% (active)	inactive	inactive	inactive	inactive
Cc1ccc(NC(=O)NC2CCN(CCCCCNC(=O)/C=C/c3ccc(Cl)c(Cl)c3)CC2)cc1	19% (inactive)	41% (inactive)	-2% (inactive)	102% (active)	inactive	inactive	inactive	inactive
N#Cc1cccc(NC(=O)Nc2cccc(-c3cccc(-c4nc5ccc(F)cc5[nH]4)c3)c2)c1	66% (active)	60% (active)	0% (inactive)	102% (active)	inactive	inactive	inactive	inactive
CC(=O)Nc1ccc(CN2CCC(CNC(=O)c3cc(-c4cccc(Cl)c4)cs3)C2)cc1 (stereo not given)	1% (inactive)	24% (inactive)	2% (inactive)	91% (active)	inactive	inactive	inactive	inactive
COc1ccc2nccc(NN=Cc3cccc(C)n3)c2c1	99% (active)	16% (inactive)	3% (inactive)	100% (active)	inactive	inactive	inactive	inactive
FC(F)(F)Oc1cccc(CNc2noc(-c3sccc3Br)n2)c1	97% (active)	0% (inactive)	-3% (inactive)	100% (active)	inactive	inactive	inactive	inactive
COCCOc1nc(N)nc2ncc(Cc3cc(OC)ccc3OC)c(C)c12	0% (inactive)	61% (active)	-5% (inactive)	96% (active)	inactive	inactive	inactive	inactive
FC(F)(F)c1ccc2nc(-c3ccc(-c4ccc(CN5CCN(c6ccncc6)CC5)cc4)cc3)[nH]c2c1	99% (active)	91% (active)	6% (inactive)	101% (active)	inactive	inactive	inactive	inactive
c1cc(CNCc2ccc3c(c2)OCO3)cc(-c2cccc(CNc3ccc4ncccc4c3)c2)c1	27% (inactive)	18% (inactive)	-4% (inactive)	98% (active)	inactive	inactive	inactive	inactive
Nc1nc(N)c2c(ccc3nn(Cc4cccnc4)cc32)n1	0% (inactive)	41% (inactive)	0% (inactive)	96% (active)	inactive	inactive	inactive	inactive
Cc1cccc(C(=O)Nc2ccnc(N3CCC(N(C)Cc4ccccc4)CC3)c2)c1	2% (inactive)	12% (inactive)	-1% (inactive)	93% (active)	inactive	inactive	inactive	inactive
O=C(Oc1ccc(C2CNCCc3c2cc(OC(=O)c2ccc(O)cc2)c(OC(=O)c2ccc(O)cc2)c3Cl)cc1)c1ccc(O)cc1 (stereo not given)	60% (active)	-2% (inactive)	0% (inactive)	90% (active)	inactive	inactive	inactive	inactive
CC(C)(C)c1ccc(C(=O)Nc2ccc3nc4c(c(N)c3c2)CCCC4)cc1	99% (active)	21% (inactive)	-4% (inactive)	100% (active)	inactive	inactive	inactive	inactive
Cc1ccc(CN=C(N)NC(=O)c2nc(Cl)c(NCc3ccc(Cl)cc3)nc2N)c(C)c1	100% (active)	28% (inactive)	-5% (inactive)	101% (active)	inactive	inactive	inactive	inactive
CC(=O)N(C)c1cccc(C(=O)Nc2cccc(-c3cccc(-c4nc5c(C)cccc5[nH]4)c3)c2)c1	41% (inactive)	15% (inactive)	-9% (inactive)	89% (active)	inactive	inactive	inactive	inactive
Cc1nnsc1C(=O)Nc1cccc(-c2ccc(-c3nc4ccccc4[nH]3)cc2)c1	58% (active)	48% (inactive)	0% (inactive)	100% (active)	inactive	inactive	inactive	inactive
